In PMC11006913:
Where a chain is given by its changes, count along the chain named.

Columns and labels:
Assay in all cases: PBM; 200 nM protein, PBS
Conditions in all cases: dsDNA, one strand shown
[1] = molecular target: HOXC10 (Homo sapiens, UniProt Q9NYD6 254-340)
[2] = molecular target: ALX3 (Homo sapiens, UniProt O95076 139-225, N203Q)
[3] = molecular target: HOXC10 (Homo sapiens, UniProt Q9NYD6 254-340, K271E)
[4] = molecular target: ALX3 (Homo sapiens, UniProt O95076 139-225)
[5] = molecular target: ALX3 (Homo sapiens, UniProt O95076 139-225, L168Q)
[6] = molecular target: ALX3 (Homo sapiens, UniProt O95076 139-225, L168V)
[7] = molecular target: ALX3 (Homo sapiens, UniProt O95076 139-225, N203S)
[8] = molecular target: MSX2 (Homo sapiens, UniProt P35548 130-214, R199I)
[9] = molecular target: MSX2 (Homo sapiens, UniProt P35548 130-214)
[10] = molecular target: MSX2 (Homo sapiens, UniProt P35548 130-214, F161Y)
[11] = molecular target: T1, PAX4 (Homo sapiens, UniProt O43316 9-242, R200K)
T1 sequence: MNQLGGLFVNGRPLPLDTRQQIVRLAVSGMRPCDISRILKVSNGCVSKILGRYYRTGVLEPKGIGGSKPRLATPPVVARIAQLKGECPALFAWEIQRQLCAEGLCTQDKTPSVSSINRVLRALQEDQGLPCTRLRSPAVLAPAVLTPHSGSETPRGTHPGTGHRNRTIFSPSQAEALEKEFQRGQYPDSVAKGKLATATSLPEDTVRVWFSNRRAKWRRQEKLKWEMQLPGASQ

[12] = molecular target: T2, PAX4 (Homo sapiens, UniProt O43316 9-242)
T2 sequence: T1 sequence with K192R

[13] = molecular target: ALX1 (Homo sapiens, UniProt Q15699 118-204, L144V)
[14] = molecular target: T3, PAX4 (Homo sapiens, UniProt O43316 9-242, R200Q)
T3 sequence: T1 sequence with K192Q

[15] = molecular target: ALX1 (Homo sapiens, UniProt Q15699 118-204, L144R)
[16] = molecular target: T4, PAX4 (Homo sapiens, UniProt O43316 9-242, F177V)
T4 sequence: T1 sequence with F169V, K192R

[17] = molecular target: T5, PAX4 (Homo sapiens, UniProt O43316 9-242, F177Y)
T5 sequence: T1 sequence with F169Y, K192R

[18] = molecular target: T6, PAX4 (Homo sapiens, UniProt O43316 9-242, R227W)
T6 sequence: T1 sequence with K192R, R219W

[19] = molecular target: ALX1 (Homo sapiens, UniProt Q15699 118-204)
[20] = molecular target: HOXB6 (Homo sapiens, UniProt P17509 132-218, K202E)
[21] = molecular target: PROP1 (Homo sapiens, UniProt O75360 56-141)
[22] = molecular target: PROP1 (Homo sapiens, UniProt O75360 56-141, R99H)
[23] = molecular target: PROP1 (Homo sapiens, UniProt O75360 56-141, F88S)
[24] = molecular target: HOXB6 (Homo sapiens, UniProt P17509 132-218)
[25] = molecular target: HOXD13 (Homo sapiens, UniProt P35453 263-343, T313R)
[26] = molecular target: HOXD13 (Homo sapiens, UniProt P35453 263-343)
[27] = molecular target: HOXD13 (Homo sapiens, UniProt P35453 263-343, T313A)
[28] = molecular target: HOXA2 (Homo sapiens, UniProt O43364 129-215, R185T)
[29] = molecular target: HOXA2 (Homo sapiens, UniProt O43364 129-215, R185K)
[30] = molecular target: VAX1 (Homo sapiens, UniProt Q5SQQ9 86-172)
[31] = molecular target: VAX1 (Homo sapiens, UniProt Q5SQQ9 86-172, T142I)
[32] = molecular target: HOXA2 (Homo sapiens, UniProt O43364 129-215, Y150S)
[33] = molecular target: HOXA2 (Homo sapiens, UniProt O43364 129-215)
[34] = molecular target: VAX1 (Homo sapiens, UniProt Q5SQQ9 86-172, K157R)
Chain of VAX1 (Homo sapiens, UniProt Q5SQQ9 86-172, K157R) (Q5SQQ9 86-172 K157R): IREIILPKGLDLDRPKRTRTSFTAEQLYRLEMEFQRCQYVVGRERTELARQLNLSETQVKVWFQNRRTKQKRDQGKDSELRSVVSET

Chain of HOXC10 (Homo sapiens, UniProt Q9NYD6 254-340, K271E) (Q9NYD6 254-340 K271E): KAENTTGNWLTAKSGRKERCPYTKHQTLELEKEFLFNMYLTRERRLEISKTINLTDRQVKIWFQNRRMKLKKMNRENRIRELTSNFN
Chain of HOXC10 (Homo sapiens, UniProt Q9NYD6 254-340) (Q9NYD6 254-340): as the sequence (Q9NYD6 254-340 K271E) above, with E18K counted along it
Chain of ALX1 (Homo sapiens, UniProt Q15699 118-204, L144R) (Q15699 118-204 L144R): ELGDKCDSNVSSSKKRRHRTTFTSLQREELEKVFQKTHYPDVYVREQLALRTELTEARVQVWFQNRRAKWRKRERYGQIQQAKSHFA
Chain of ALX3 (Homo sapiens, UniProt O95076 139-225, L168Q) (O95076 139-225 L168Q): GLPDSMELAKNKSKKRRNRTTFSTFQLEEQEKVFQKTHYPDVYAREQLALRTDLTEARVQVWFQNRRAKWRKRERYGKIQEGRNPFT
Chain of MSX2 (Homo sapiens, UniProt P35548 130-214, R199I) (P35548 130-214 R199I): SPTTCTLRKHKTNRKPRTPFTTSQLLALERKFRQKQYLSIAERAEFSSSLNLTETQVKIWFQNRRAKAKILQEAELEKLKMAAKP
Chain of HOXA2 (Homo sapiens, UniProt O43364 129-215, R185T) (O43364 129-215 R185T): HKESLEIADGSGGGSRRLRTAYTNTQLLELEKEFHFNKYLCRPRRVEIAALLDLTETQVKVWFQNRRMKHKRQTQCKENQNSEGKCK
Chain of VAX1 (Homo sapiens, UniProt Q5SQQ9 86-172) (Q5SQQ9 86-172): as the sequence (Q5SQQ9 86-172 K157R) above, with R72K counted along it
Chain of ALX3 (Homo sapiens, UniProt O95076 139-225) (O95076 139-225): as the sequence (O95076 139-225 L168Q) above, with Q30L counted along it
Chain of HOXA2 (Homo sapiens, UniProt O43364 129-215, R185K) (O43364 129-215 R185K): as the sequence (O43364 129-215 R185T) above, with T57K counted along it
Chain of ALX3 (Homo sapiens, UniProt O95076 139-225, L168V) (O95076 139-225 L168V): as the sequence (O95076 139-225 L168Q) above, with Q30V counted along it
Chain of HOXD13 (Homo sapiens, UniProt P35453 263-343) (P35453 263-343): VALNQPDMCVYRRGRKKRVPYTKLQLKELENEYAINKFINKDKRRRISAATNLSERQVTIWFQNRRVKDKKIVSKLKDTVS
Chain of MSX2 (Homo sapiens, UniProt P35548 130-214, F161Y) (P35548 130-214 F161Y): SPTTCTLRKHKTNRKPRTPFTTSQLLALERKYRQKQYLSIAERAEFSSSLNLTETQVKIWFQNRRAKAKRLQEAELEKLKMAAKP
Chain of MSX2 (Homo sapiens, UniProt P35548 130-214) (P35548 130-214): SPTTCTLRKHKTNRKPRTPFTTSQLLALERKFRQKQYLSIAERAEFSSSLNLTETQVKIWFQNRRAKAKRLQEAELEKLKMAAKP
Chain of HOXB6 (Homo sapiens, UniProt P17509 132-218) (P17509 132-218): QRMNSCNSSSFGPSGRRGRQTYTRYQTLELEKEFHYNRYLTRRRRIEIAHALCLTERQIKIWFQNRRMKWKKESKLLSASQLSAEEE
Chain of HOXD13 (Homo sapiens, UniProt P35453 263-343, T313R) (P35453 263-343 T313R): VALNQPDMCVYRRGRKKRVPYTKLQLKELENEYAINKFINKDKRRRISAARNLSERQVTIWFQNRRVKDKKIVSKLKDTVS
Chain of PROP1 (Homo sapiens, UniProt O75360 56-141, F88S) (O75360 56-141 F88S): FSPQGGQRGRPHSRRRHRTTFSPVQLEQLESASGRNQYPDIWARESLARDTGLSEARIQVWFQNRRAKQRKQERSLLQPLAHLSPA
Chain of ALX1 (Homo sapiens, UniProt Q15699 118-204, L144V) (Q15699 118-204 L144V): as the sequence (Q15699 118-204 L144R) above, with R27V counted along it
Chain of PROP1 (Homo sapiens, UniProt O75360 56-141) (O75360 56-141): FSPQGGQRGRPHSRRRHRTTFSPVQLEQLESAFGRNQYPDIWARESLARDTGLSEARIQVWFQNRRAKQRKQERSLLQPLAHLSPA
Chain of HOXA2 (Homo sapiens, UniProt O43364 129-215) (O43364 129-215): as the sequence (O43364 129-215 R185T) above, with T57R counted along it
Chain of HOXD13 (Homo sapiens, UniProt P35453 263-343, T313A) (P35453 263-343 T313A): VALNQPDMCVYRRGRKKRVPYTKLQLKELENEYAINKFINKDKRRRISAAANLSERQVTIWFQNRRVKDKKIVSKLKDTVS
Chain of VAX1 (Homo sapiens, UniProt Q5SQQ9 86-172, T142I) (Q5SQQ9 86-172 T142I): as the sequence (Q5SQQ9 86-172 K157R) above, with T57I, R72K counted along it
Chain of PROP1 (Homo sapiens, UniProt O75360 56-141, R99H) (O75360 56-141 R99H): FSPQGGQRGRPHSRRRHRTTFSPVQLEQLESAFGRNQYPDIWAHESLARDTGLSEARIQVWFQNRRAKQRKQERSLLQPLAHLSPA
Chain of HOXB6 (Homo sapiens, UniProt P17509 132-218, K202E) (P17509 132-218 K202E): as the sequence (P17509 132-218) above, with K71E counted along it
Chain of ALX1 (Homo sapiens, UniProt Q15699 118-204) (Q15699 118-204): as the sequence (Q15699 118-204 L144R) above, with R27L counted along it
Chain of ALX3 (Homo sapiens, UniProt O95076 139-225, N203S) (O95076 139-225 N203S): as the sequence (O95076 139-225 L168Q) above, with Q30L, N65S counted along it
Chain of ALX3 (Homo sapiens, UniProt O95076 139-225, N203Q) (O95076 139-225 N203Q): as the sequence (O95076 139-225 L168Q) above, with Q30L, N65Q counted along it
Chain of HOXA2 (Homo sapiens, UniProt O43364 129-215, Y150S) (O43364 129-215 Y150S): as the sequence (O43364 129-215 R185T) above, with Y22S, T57R counted along it

CCTGGGAC
binding signal [1]: 9.91 upbm affinity estimate (log intensity, higher = more binding, comparable within an allelic series)
binding signal [2]: 7.73 upbm affinity estimate (log intensity, higher = more binding, comparable within an allelic series)
binding signal [3]: 9.99 upbm affinity estimate (log intensity, higher = more binding, comparable within an allelic series)
binding signal [4]: 7.73 upbm affinity estimate (log intensity, higher = more binding, comparable within an allelic series)
binding signal [5]: 7.73 upbm affinity estimate (log intensity, higher = more binding, comparable within an allelic series)
binding signal [6]: 7.7 upbm affinity estimate (log intensity, higher = more binding, comparable within an allelic series)
binding signal [7]: 7.68 upbm affinity estimate (log intensity, higher = more binding, comparable within an allelic series)

AGTCGGCG
binding signal [1]: 10.1 upbm affinity estimate (log intensity, higher = more binding, comparable within an allelic series)
binding signal [8]: 9.6 upbm affinity estimate (log intensity, higher = more binding, comparable within an allelic series)
binding signal [3]: 10.1 upbm affinity estimate (log intensity, higher = more binding, comparable within an allelic series)
binding signal [9]: 9.58 upbm affinity estimate (log intensity, higher = more binding, comparable within an allelic series)
binding signal [10]: 9.6 upbm affinity estimate (log intensity, higher = more binding, comparable within an allelic series)

ACCCGAGC
binding signal [1]: 10.1 upbm affinity estimate (log intensity, higher = more binding, comparable within an allelic series)
binding signal [11]: 9.37 upbm affinity estimate (log intensity, higher = more binding, comparable within an allelic series)
binding signal [12]: 9.24 upbm affinity estimate (log intensity, higher = more binding, comparable within an allelic series)
binding signal [13]: 6.62 upbm affinity estimate (log intensity, higher = more binding, comparable within an allelic series)
binding signal [14]: 9.32 upbm affinity estimate (log intensity, higher = more binding, comparable within an allelic series)
binding signal [15]: 6.43 upbm affinity estimate (log intensity, higher = more binding, comparable within an allelic series)
binding signal [16]: 9.28 upbm affinity estimate (log intensity, higher = more binding, comparable within an allelic series)
binding signal [3]: 10 upbm affinity estimate (log intensity, higher = more binding, comparable within an allelic series)
binding signal [17]: 9.29 upbm affinity estimate (log intensity, higher = more binding, comparable within an allelic series)
binding signal [18]: 9.37 upbm affinity estimate (log intensity, higher = more binding, comparable within an allelic series)
binding signal [19]: 6.4 upbm affinity estimate (log intensity, higher = more binding, comparable within an allelic series)

GGGGGGAA
binding signal [1]: 10 upbm affinity estimate (log intensity, higher = more binding, comparable within an allelic series)
binding signal [20]: 9 upbm affinity estimate (log intensity, higher = more binding, comparable within an allelic series)
binding signal [3]: 9.95 upbm affinity estimate (log intensity, higher = more binding, comparable within an allelic series)
binding signal [21]: 6.74 upbm affinity estimate (log intensity, higher = more binding, comparable within an allelic series)
binding signal [22]: 6.57 upbm affinity estimate (log intensity, higher = more binding, comparable within an allelic series)
binding signal [23]: 6.2 upbm affinity estimate (log intensity, higher = more binding, comparable within an allelic series)
binding signal [24]: 9.07 upbm affinity estimate (log intensity, higher = more binding, comparable within an allelic series)

CTTTATTA
binding signal [1]: 12.2 upbm affinity estimate (log intensity, higher = more binding, comparable within an allelic series)
binding signal [25]: 10.6 upbm affinity estimate (log intensity, higher = more binding, comparable within an allelic series)
binding signal [26]: 11.8 upbm affinity estimate (log intensity, higher = more binding, comparable within an allelic series)
binding signal [3]: 11.7 upbm affinity estimate (log intensity, higher = more binding, comparable within an allelic series)
binding signal [27]: 11.5 upbm affinity estimate (log intensity, higher = more binding, comparable within an allelic series)

CGTGATAA
binding signal [1]: 10.9 upbm affinity estimate (log intensity, higher = more binding, comparable within an allelic series)

GGCACGCC
binding signal [1]: 10 upbm affinity estimate (log intensity, higher = more binding, comparable within an allelic series)
binding signal [28]: 6.97 upbm affinity estimate (log intensity, higher = more binding, comparable within an allelic series)
binding signal [29]: 10.1 upbm affinity estimate (log intensity, higher = more binding, comparable within an allelic series)
binding signal [3]: 10 upbm affinity estimate (log intensity, higher = more binding, comparable within an allelic series)
binding signal [30]: 6.93 upbm affinity estimate (log intensity, higher = more binding, comparable within an allelic series)
binding signal [31]: 7.04 upbm affinity estimate (log intensity, higher = more binding, comparable within an allelic series)
binding signal [32]: 10.3 upbm affinity estimate (log intensity, higher = more binding, comparable within an allelic series)
binding signal [33]: 7.03 upbm affinity estimate (log intensity, higher = more binding, comparable within an allelic series)
binding signal [34]: 6.97 upbm affinity estimate (log intensity, higher = more binding, comparable within an allelic series)

CAAATAAA
binding signal [1]: 11.4 upbm affinity estimate (log intensity, higher = more binding, comparable within an allelic series)
